Screening results as filed in PubChem.
Sampled rows, rich in hits. Any-hit rate of the full collection: about 3.4%.
Tau ThT inhib: inhibitors of human tau fibril formation, thioflavin T binding; 270,000 tested, 2.1% active; AID 1460; Potency, µM (highest dose often 57.4 µM), without a hit: at the top dose activity, negative = inhibition, hits mostly inhibitors; recombinant tau K18 P301L, heparin-induced fibrillization, ThT fluorescence; also: nearly all actives have a fitted effect of over 55% in size
Target sequence (P10636 561-689 P618L limits assumed): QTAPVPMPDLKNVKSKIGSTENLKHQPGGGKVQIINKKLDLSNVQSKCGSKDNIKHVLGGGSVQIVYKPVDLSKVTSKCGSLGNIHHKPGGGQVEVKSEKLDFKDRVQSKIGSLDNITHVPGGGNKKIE
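Heparin-induced (20 uM) aggregation of recombinant human K18 P301L tau, 15 uM unlabeled with 0.24 uM labeled, pH 7 acetate buffer, 6 hr at 37 C with compound. Fibrils quantified by 30 uM ThT fluorescence after 1 hr ambient incubation.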
RGS12 GoLoco inh: inhibitors of human Gai1-RGS12 GoLoco interaction (red fluorophore); Potency, µM (doses to about 61.6 µM), for inactives: top-dose activity, negative = inhibition, hits mostly inhibitors; Gai1:RGS12 GoLoco peptide FP, rhodamine, 10 min; P63096; 230,000 tested, 0.44% active; active = well fitted inhibition curve with a large enough effect, not every such curve was filed as active; inactive = no such curve, though single readings can be large or run the other way; also: nearly all actives have a fitted effect of over 30% in size
Target sequence (P63096 whole entry, looked up): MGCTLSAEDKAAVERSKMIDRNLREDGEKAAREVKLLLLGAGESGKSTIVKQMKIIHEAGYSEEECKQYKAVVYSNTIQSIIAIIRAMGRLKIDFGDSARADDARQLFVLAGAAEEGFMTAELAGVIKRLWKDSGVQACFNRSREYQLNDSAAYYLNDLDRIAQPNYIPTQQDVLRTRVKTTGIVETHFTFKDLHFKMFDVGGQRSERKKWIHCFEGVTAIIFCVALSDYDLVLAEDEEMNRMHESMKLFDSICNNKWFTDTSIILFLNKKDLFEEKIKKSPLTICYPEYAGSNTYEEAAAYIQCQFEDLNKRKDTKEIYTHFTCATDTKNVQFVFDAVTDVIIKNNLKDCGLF
Tau fluor counter: counter-screen for tau fibril formation inhibitors; tau K18 P301L (four-repeat tau fragment) Alexa594 fluorescence, heparin fibrillization; Potency, µM (series often up to 57.7 µM), without a hit: at the top dose activity change, negative = decrease; 280,000 tested, 0.93% active; AID 1463; also: nearly all actives have a fitted effect of over 55% in size
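Human K18 P301L tau (15 uM unlabeled plus 0.24 uM Alexa 594-labeled, final) in 100 mM sodium acetate pH 7 was mixed with compound and 20 uM heparin and incubated 6 hr at 37 C.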
KDM4E inh: JMJD2E (human) inhibition; Potency, µM (doses to about 57.1 µM), inactives show top-dose activity change, negative = inhibition, actives largely listed as inhibitors; JMJD2E catalytic domain, FDH-coupled NADH fluorescence (FDH is formaldehyde dehydrogenase); 230,000 tested, 1.6% active; B2RXH2; active = well fitted inhibition curve with a large enough effect, not every such curve was filed as active; inconclusive = small, poorly fitted or top-dose-only effect, or another doubt; inactive = no such curve, though single readings can be large or run the other way;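 also: 0% = wells with enzyme and -100% = buffer wells without enzyme; nearly all actives have a fitted effect of over 50% in size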
Tau fibril FP: inhibitors of human tau fibril formation | K18 P301L tau heparin fibrillization, Alexa594 FP, 6 h | Potency, µM (series often up to 57.7 µM), inactives show top-dose activity, negative = inhibition, most hits filed as inhibitors | 280,000 tested, 0.39% active | AID 1468; also: nearly all actives have a fitted effect of over 55% in size
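Compound effects on tau fibrillization are measured by Alexa 594 fluorescence polarization (ex 555, em 632 nm). K18 P301L tau is used at 15 uM with 0.24 uM labeled tracer, and 20 uM heparin induces aggregation over 6 hr at 37 C.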
Active calls of the source: *; ? = inconclusive; . = no result shown; ! = a repeat was not active; [ ] = dose if it differs, or a comment. Unless noted, calls follow the shape of the dose curve; as a rule, active = well fitted curve in the direction sought with a large enough effect; inconclusive = small, poorly fitted or top-dose-only effect, or another doubt; inactive = no such curve, though single readings can be large; an effect the other way counts as inactive or inconclusive. Unless noted, % is scaled to controls: 0 for no effect and ±100 for the full control effect; potency is read from the fitted curve at half-maximal effect.

SMILES | Tau ThT inhib | RGS12 GoLoco inh | Tau fluor counter | KDM4E inh | Tau fibril FP
COc1ccc2c(c1)[N+](C)(C)C(C)(C)C=C2C | -6% | -46% | -6% | 20µM* | 5%
CCc1cccc(-n2c(=O)c3cccnc3n2CC(=O)NCc2ccccc2Cl)c1 | 11% | . | -19% | . | -13%
CC(=C\c1ccco1)/C=C1/SC(=S)N(CC(=O)O)C1=O | 4µM* | 1% | ? | -2% | ?
Cc1nc(N)sc1-c1csc(Nc2ccc(Cl)cn2)n1 | 7.9µM* | -4% | 14µM*[quencher] | -20% | -5%
CCOC(=O)c1c(N)ssc1=S | 7.9µM* | -6% | -27% | -12% | 11µM*
COc1cccc(/C=N/NC(=O)CSc2nnc(C)n2-c2ccccc2)c1O | -13% | 16% | -10% | 28µM* | -7%
Oc1ccc(NCc2ccccc2OCc2ccccc2Cl)cc1 | 28µM* | . | 16µM*[quencher] | . | -15%
COc1ccc(C(=O)N/N=C/c2ccc(OC(=O)c3cccc4ccccc34)c([N+](=O)[O-])c2)cc1 | 5µM* | 3% | ? | -5% | -2%
c1csc(C2Nc3cccc4cccc(c34)N2)c1 | 11µM* | -6% | 16µM*[quencher] | ? | ?
CC(C)CCNC(=O)c1ccc2c(c1)N(Cc1ccccc1F)C(=O)c1ccccc1S2(=O)=O | 2% | . | -28% | . | ?
Cc1nnc(SC/C=C/c2ccccc2)n(N)c1=O | -1% | 7% | 2% | 7% | 10%
O=C(COc1cccc2cccnc12)N/N=C/c1ccccc1O | ? | -3% | -10% | 7.9µM* | -7%
COc1ccccc1CNC(=O)CCn1c(=O)c2ccccc2n(CC(=O)Nc2ccc(C)cc2)c1=O | 3% | . | -11% | . | -2%
COc1cc(Nc2nc(SCc3cccc(Cl)c3)nc3ccccc23)cc(OC)c1 | ? | . | ? | . | 7.9µM*
CC1(C)CC(=O)C(C=Nc2ccc3c(c2)OCO3)=C(O)C1 | -11% | 4% | -8% | ? | -3%
O=C(CNC(=O)c1ccccc1)NC1(C(=O)NC2CCCCC2)CCCCC1 | 4% | 10% | -2% | 3% | -6%
C=CC(C1=CC(=O)C(OC)=CC1=O)c1ccccc1 (centres undefined) | 16µM* | -1% | 14µM*[quencher] | 2.2µM* | 20µM*
CC(=O)Nc1nonc1-c1nnc(SCC(=O)N(C)c2ccccc2)n1C | -1% | . | -2% | . | 0%
Cc1ccc(N2C(=O)[C@@H]3[C@H](C2=O)C2c4ccccc4C=CN2[C@@H]3C(=O)c2ccco2)c(C)c1 (some centres undefined) | 25µM* | 122% | -27% | ? | ?
COc1ccc(CCNC(=O)CCn2c(=O)c3ccccc3n(Cc3ccccc3F)c2=O)cc1OC | -6% | . | -7% | . | -6%
Oc1c(C=C2N=c3ccccc3=N2)sc(=S)n1C1CCCC1 | 4% | -9% | 2% | 1% | 1%
NC1=NC(=Nc2cccc(S(N)(=O)=O)c2)c2ccccc21 | -3% | -1% | 2% | 4% | 1%
CCc1ccc(S(=O)(=O)c2nnn3c2nc(NC2CCCCCC2)c2sccc23)cc1 | 12% | . | -11% | . | -13%
CC(=O)n1c2ccccc2c2nc(NC(C)C)sc21 | 22µM* | -2% | -26% | -10% | ?
CC(C)(C)c1ccc(/C=C/C(=O)Nc2ccc3c(c2)OCCO3)cc1 | ? | 6% | 10µM*[quencher] | -15% | ?
SMILES | Tau ThT inhib | RGS12 GoLoco inh | Tau fluor counter | KDM4E inh | Tau fibril FP
CCc1cccc(-n2c(C)nc3c(cnn3-c3ccc(C)c(C)c3)c2=O)c1 | -18% | . | -13% | . | -3%
CCOC(=O)c1c(SCC(=O)Nc2nc3ccc(C)cc3s2)nc(=O)[nH]c1C | ? | . | -1% | . | -7%
O=C(CC1NCCNC1=O)Nc1ccccc1F (centres undefined) | 1% | . | -8% | . | 1%
CCn1c(CSc2nc3ccccc3s2)nnc1SCC(=O)c1ccc(Cl)cc1 | -19% | 18% | -18% | -4% | ?
CC(=O)c1cccc(Nc2ccc3cc(S(=O)(=O)N4CCCC4)ccc3n2)c1 | 6% | . | ? | . | ?
COc1cc(NC(=O)CN2CCN(c3ccc(F)cc3)CC2)cc(OC)c1 | 5% | . | -9% | . | 4%
O=C(CSC1=NCCS1)NC(c1ccccc1)c1ccccc1 | 16µM* | 11% | -10% | 2% | ?
